These results are taken from PubChem BioAssay (NCATS).

Results filed as inconclusive are left out. Unmarked numbers belong to inactive results. Calls follow the shape of the dose curve; as a rule, active = well fitted cell-killing curve with a large enough effect; inconclusive = small, poorly fitted or top-dose-only effect, or effect the other way; inactive = flat fitted curve, though single readings scatter. Where a SMILES comes first, the peptide text is derived from it. Bridges are numbered along the chain shown (N, C = ends). [ ]: non-standard residue; d: D form. hArg = N=C(N)NCCCC[C@H](N)C(=O)O; Mpa = O=C(O)CCS
% is scaled to controls: 0 for no effect and ±100 for the full control effect.

The first test has as its system SKOV3. Description: Primary qHTS to identify gynecologic anti-cancer compounds using libraries of approved drugs and bioactive compounds (AID 1345084). Also: nearly all actives have a fitted effect of over 55% in size. Conditions: Gynecologic cancer cell panel viability, ATPlite luminescence, 48 h; series mostly up to 57.5 µM; activity change, negative = cytotoxicity: at the top concentration. The method in brief: (§1)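 Luminescence from the ATPlite ATP-monitoring reagent indicates viable cell number; lower signal means cytotoxicity. Cells received compound 16 h after seeding and were exposed for 48 h across five concentrations.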
On the technique in general: qHTS replaces the single test concentration by a dilution series.
On to `CCN(CC)CC1CCCCN1CC(=O)N1c2ccccc2C(=O)Nc2cccnc21` (stereo unspecified), for which the “activity change, negative = cytotoxicity” value was 0%. Turning to `O=C(/C=C/c1ccc(O)c(O)c1)O[C@@H]1C[C@@](OC(=O)/C=C/c2ccc(O)c(O)c2)(C(=O)O)C[C@@H](O)[C@@H]1O`, the “activity change, negative = cytotoxicity” value was -0.688%. In the case of `CC(C)(C)C(=O)OCOC(=O)[C@@H]1N2C(=O)[C@@H](NC(=O)[C@H](N)c3ccccc3)[C@H]2SC1(C)C`, the “activity change, negative = cytotoxicity” value is 0%. As to `CCCNC(C)(C)COC(=O)c1ccccc1`, the “activity change, negative = cytotoxicity” value is 16.5%. Regarding `CNc1c2c(nn1C)CCCC2`, the “activity change, negative = cytotoxicity” value was 0.901%.

In the case of `COc1ccccc1OC(=O)Oc1ccccc1OC`, the “activity change, negative = cytotoxicity” value is 15.1%. In the case of `CC(=O)N(CC(O)CO)c1c(I)c(C(=O)NCC(O)CO)c(I)c(C(=O)NCC(O)CO)c1I` (stereo unspecified), the “activity change, negative = cytotoxicity” value is -3.36%. Regarding `CC(N)CCCC(C)(C)O` (stereo unspecified), the “activity change, negative = cytotoxicity” value is 13.5%.

For the molecule `Cc1[nH]c(C)c(Cl)c(=O)c1Cl`, the “activity change, negative = cytotoxicity” value was 14.9% [at 25.3 µM]. Turning to `CCN(CC)CCOC(=O)C(c1ccccc1)c1ccccc1`, the “activity change, negative = cytotoxicity” value was 7.86%. Same read-out and setting: the value for `CN1CCCN=C1COC(=O)C(O)(c1ccccc1)C1CCCCC1` (stereo unspecified) was -6.58%. Regarding `CCOC(=O)c1cccnc1`, the “activity change, negative = cytotoxicity” value is 8.75%. Consider `C[N+]1(C)CCCC(OC(=O)C(O)(c2ccccc2)c2ccccc2)C1` (stereo unspecified), for which the “activity change, negative = cytotoxicity” value is 5.12%. For `CCCCCCCCCCC(CO)CCCCCCCC` (stereo unspecified), the “activity change, negative = cytotoxicity” value was 0%. `O=C(O)/C=C/c1ccc(Cn2ccnc2)cc1`: the “activity change, negative = cytotoxicity” value was 28.2%. Same read-out and setting: the figure for `CCN(CC)S(=O)(=O)c1ccc(C(=O)O)cc1` is -3.06%. Still for that read-out and setting: the value for `C/C=C/C(=O)N(CC)c1ccccc1C` was -4.17%; that for `O=C(NCCCN1CCOCC1)c1ccc(Cl)cc1` was 0%.

With `CC1(C)S[C@@H]2[C@H](N=CN3CCCCCC3)C(=O)N2[C@H]1C(=O)O`, the “activity change, negative = cytotoxicity” value is 8.47%. Still for that read-out and setting: the value for `O=C(O)c1ccc[n+]([O-])c1` was 0%; that for `NC(=O)CC[C@@H](N)C(=O)O` was 19.9%.

The subject of the next test is Tov-21-G. Described as above. The settings on record: Gynecologic cancer cell panel viability, ATPlite luminescence, 48 h; series mostly up to 57.5 µM; activity change, negative = cytotoxicity: at the top concentration. The method in brief: as §1
(In ATP-based viability assays light output follows the ATP content of the culture.)
For `CN1C[C@@H]2C[C@H]1CN2c1cc2c(cc1F)c(=O)c(C(=O)O)cn2C1CC1`, the “activity change, negative = cytotoxicity” value is 16% [at 25.3 µM]. As to `CCOc1ccc(C(=O)OCCN(CC)CC)cc1`, the “activity change, negative = cytotoxicity” value was 0.607%.

For `CCOc1cc(NC(C)=O)ccc1C(=O)OC`, the “activity change, negative = cytotoxicity” value was 2.59%. On the same count and under the same terms, the figure for `COc1nccnc1NS(=O)(=O)c1ccc(N)cc1` is -1.07%; for `CCCCCC(C)N` (stereo unspecified) it is 0.0752%; for `CCCNC(C)C(=O)Nc1c(C)csc1C(=O)OC` (stereo unspecified) it is -2.06%. Same read-out and setting: the figure for `CC(=O)N(CC(O)CN(C(C)=O)c1c(I)c(C(=O)NCC(O)CO)c(I)c(C(=O)NCC(O)CO)c1I)c1c(I)c(C(=O)NCC(O)CO)c(I)c(C(=O)NCC(O)CO)c1I` (stereo unspecified) is -0.254%; for `CN/C(=C\[N+](=O)[O-])NCCSCc1csc(CN(C)C)n1` it is 4.37%. In the case of `CCc1nnc(NS(=O)(=O)c2ccc(N)cc2)s1`, the “activity change, negative = cytotoxicity” value was 4.8%.

On to `O=C(NCC(O)CO)c1c(I)c(C(=O)NCC(O)CO)c(I)c(N(CCO)C(=O)CO)c1I` (stereo unspecified), for which the “activity change, negative = cytotoxicity” value is 1.93%.

On to `O=C(O)c1ccc(OCCCOc2ccc(C(=O)O)cc2)cc1`, for which the “activity change, negative = cytotoxicity” value was -1.02%. As for `O=C(Cn1ccnc1[N+](=O)[O-])NCCO`, the “activity change, negative = cytotoxicity” value is -1.27%. Consider `COCC(=O)Nc1c(I)c(C(=O)NCC(O)CO)c(I)c(C(=O)N(C)CC(O)CO)c1I` (stereo unspecified), for which the “activity change, negative = cytotoxicity” value is -5.57%. For `NC(=O)[C@@H]1CSSCCC(=O)N[C@@H](CCCCN=C(N)N)C(=O)NCC(=O)N[C@@H](CC(=O)O)C(=O)N[C@@H](Cc2c[nH]c3ccccc23)C(=O)N2CCC[C@H]2C(=O)N1` ([Mpa][hArg]GDWPC-NH2; disulfide 1-7), the “activity change, negative = cytotoxicity” value was 0.808%. In the case of `O=c1[nH]c(=O)c2ccccc2o1`, the “activity change, negative = cytotoxicity” value was 6.98%. For `NNC(=O)CP(=O)(c1ccccc1)c1ccccc1`, the “activity change, negative = cytotoxicity” value is -6.91%.

Consider `COc1ccccc1Oc1c(NS(=O)(=O)c2ccc(C(C)(C)C)cc2)nc(-c2ncccn2)nc1OCCO`, for which the “activity change, negative = cytotoxicity” value was -2.4%. For the molecule `CCN(CC)CC1CCCCN1CC(=O)N1c2ccccc2C(=O)Nc2cccnc21` (stereo unspecified), the “activity change, negative = cytotoxicity” value was 7.86%.

`O=C(/C=C/c1ccc(O)c(O)c1)O[C@@H]1C[C@@](OC(=O)/C=C/c2ccc(O)c(O)c2)(C(=O)O)C[C@@H](O)[C@@H]1O`: the “activity change, negative = cytotoxicity” value is 9.84%. As for `CC(C)(C)C(=O)OCOC(=O)[C@@H]1N2C(=O)[C@@H](NC(=O)[C@H](N)c3ccccc3)[C@H]2SC1(C)C`, the “activity change, negative = cytotoxicity” value is 10.2%. In the case of `CCCNC(C)(C)COC(=O)c1ccccc1`, the “activity change, negative = cytotoxicity” value is 0.685%. On to `CNc1c2c(nn1C)CCCC2`, for which the “activity change, negative = cytotoxicity” value is -7.13%. Take `COc1ccccc1OC(=O)Oc1ccccc1OC`: the “activity change, negative = cytotoxicity” value is 1.36%. Turning to `CC(=O)N(CC(O)CO)c1c(I)c(C(=O)NCC(O)CO)c(I)c(C(=O)NCC(O)CO)c1I` (stereo unspecified), the “activity change, negative = cytotoxicity” value was -0.762%.

As for `CC(N)CCCC(C)(C)O` (stereo unspecified), the “activity change, negative = cytotoxicity” value is -0.229%. `Cc1[nH]c(C)c(Cl)c(=O)c1Cl`: the “activity change, negative = cytotoxicity” value was -11.4% [at 25.3 µM]. On to `CCN(CC)CCOC(=O)C(c1ccccc1)c1ccccc1`, for which the “activity change, negative = cytotoxicity” value was -16.2%. `CN1CCCN=C1COC(=O)C(O)(c1ccccc1)C1CCCCC1` (stereo unspecified): the “activity change, negative = cytotoxicity” value was -10.4%. Still for that read-out and setting: the value for `CCOC(=O)c1cccnc1` was 7.92%; that for `C[N+]1(C)CCCC(OC(=O)C(O)(c2ccccc2)c2ccccc2)C1` (stereo unspecified) was 0.667%.
